The text below walks through data of the OligoGym collection.
Further: reference of the scale not given here.

In the first test the target is DCPS. The experiment in a line: pooled miR-30 sensor sort-seq; sequence = guide strand. The settings on record: shRNA.
Consider TACCATTTCCAACTCCTGCCTC, for which the sensor-assay potency score (higher = more potent) is -0.586.

TTTTAGAAAATTCACTTGGAGA showed a sensor-assay potency score (higher = more potent) of -0.97. On the same count and under the same terms, the result for TTATACACCCACTGGATGCTGA reads -0.178; that for TTCAATACTAGGAATAAGCCGG, -0.221; that for TAGTCATCTCCCGTCTCTCGGA, -0.952. Take TTCTGCAGGTGTTTCTCTGTGG: the sensor-assay potency score (higher = more potent) came out at 0.117. Still for that read-out and setting: as for TTGTCTTGGAGGGAACAAGTGA, the figure is -0.588; as for TATTCCTGTAGTCATCTCCCGT, -0.287. On the same count and under the same terms, as for TTACATCATTCAGTTGTCTTGG, the figure is 0.191; as for ATTCCTGTAGTCATCTCCCGTC, -0.108; as for TAGGAAAATGATTTTGTCCCGC, -0.432.

Another test concerns the target DCST1. Described as above. The settings on record: shRNA.
TTGATCTGCAGCTCCACGGTGC showed a sensor-assay potency score (higher = more potent) of -0.609. TACAAGAACATAATCTTCTGTT had a sensor-assay potency score (higher = more potent) of 0.614. Same read-out and setting: the result for TATCCCAGGACAAAGAGCCTGC reads -0.178.

Regarding ATCGGTACTGCAGCTCTCCAGT, the sensor-assay potency score (higher = more potent) was -0.753.

As for TTGTAGAGGAACAGGATCCGCT, the sensor-assay potency score (higher = more potent) was -0.486. In the case of TAACAGGCAGAGACACACTAAC, the sensor-assay potency score (higher = more potent) was -1.38. Still for that read-out and setting: as for TTGGGTACTAGTAGGAGGCTGG, the figure is 0.466; as for TAGGTCATTGTAGAGGAACAGG, -1.31. Same read-out and setting: the result for TTTGCTACTCAGCAGGTCCTTG reads -0.773; that for TTCTTCGTAGATGTTCATGGGG, 0.19; that for TCTTCGTAGATGTTCATGGGGT, -0.405. As for TTCTTTGCCCTCTTGTGCCATT, the sensor-assay potency score (higher = more potent) was -1.23.
